Assay outcomes deposited in PubChem by National Center for Advancing Translational Sciences (NCATS).
15-hLO inh = qHTS Assay for Inhibitors of 15-hLO (15-human lipoxygenase). 74,000 tested, 1.4% active. Potency, µM (top dose mostly 57.1 µM), inactives show at the top dose activity change, negative = inhibition, usual class: inhibitors. Polyunsaturated fatty acid lipoxygenase ALOX15 (Homo sapiens), P16050. purified 15hLO-1, xylenol orange hydroperoxide absorbance; note: % is set by controls: 0 for no effect and ±100 for the full control effect; nearly all actives have a fitted effect of over 55% in size
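Compounds were preincubated 15 min at room temperature with 40 nM purified human enzyme (25 mM Hepes pH 7.5, 0.01% Triton X-100); 50 uM arachidonic acid reacted 6 min. Fe-xylenol orange detection, 30 min, absorbance ratio 573/405 nm.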
Tau fil binding = qHTS Assay for Tau Filament Binding | recombinant tau filaments, thioflavin S fluorescence, 15 h; filaments grown with octadecylsulfate alongside compound | Microtubule-associated protein tau (Homo sapiens), P10636 | Potency, µM (highest dose often 57.1 µM), for inactives: at the highest dose activity change, negative = inhibition | 71,000 tested, 2% active | AID 596, 2007;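 note: % is set by controls: 0 for no effect and ±100 for the full control effect; actives lower thioflavin S fluorescence by blocking filaments or displacing dye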
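Tau 2 uM in ThS buffer dispensed; compound added; 60 uM ODS added (finals 1 uM tau, 30 uM ODS); 15 h 37 C; fluor ex450/em510.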
USP2a inhib = qHTS Assay for Inhibitors of Ubiquitin-specific Protease USP2a | 60,000 tested, 0.1% active | Ubiquitin carboxyl-terminal hydrolase 2 (Homo sapiens), O75604 | Potency, µM (doses to about 38.3 µM), for inactives: at the top dose activity change, negative = inhibition, actives largely listed as inhibitors | USP2a enzymatic assay, qHTS inhibition | AID 927, 2007; note: nearly all actives have a fitted effect of over 60% in size
Target sequence (O75604 whole entry, looked up): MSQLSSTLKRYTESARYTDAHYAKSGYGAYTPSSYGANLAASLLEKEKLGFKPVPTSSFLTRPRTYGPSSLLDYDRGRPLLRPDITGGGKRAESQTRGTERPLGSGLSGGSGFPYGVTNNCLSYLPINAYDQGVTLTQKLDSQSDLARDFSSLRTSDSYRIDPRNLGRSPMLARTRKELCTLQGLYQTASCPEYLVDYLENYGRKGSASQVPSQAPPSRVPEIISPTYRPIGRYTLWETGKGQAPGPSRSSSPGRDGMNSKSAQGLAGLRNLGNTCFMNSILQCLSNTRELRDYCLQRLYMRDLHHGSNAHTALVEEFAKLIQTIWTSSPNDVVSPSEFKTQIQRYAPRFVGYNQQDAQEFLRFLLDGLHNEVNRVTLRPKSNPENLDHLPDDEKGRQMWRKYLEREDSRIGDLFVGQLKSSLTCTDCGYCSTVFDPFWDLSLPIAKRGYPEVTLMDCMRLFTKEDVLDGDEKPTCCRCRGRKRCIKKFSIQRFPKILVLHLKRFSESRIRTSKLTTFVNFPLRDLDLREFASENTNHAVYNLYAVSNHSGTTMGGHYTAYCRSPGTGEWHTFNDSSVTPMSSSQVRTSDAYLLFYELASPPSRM
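Coupled readout: USP2-cleaved Ub-PLA2 (20nM final) turns over NBD C6-HPC (20uM final), Ex 460nm/Em 535nm after 2.5 h, time-zero read flagging artifacts. Enzyme (20nM final, pH 8.0 Tris) given 30 min RT with compound first; NEM defines full inhibition.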
Hsp90 Hop PPI = qHTS Assay for Disrupters of an Hsp90 Co-Chaperone Interaction. Hsp90 C-terminal peptide / TPR2A (Hop) interaction, human. AlphaScreen TPR2A-His6 binding biotin-Hsp90 C-terminal peptide. Potency, µM (top dose mostly 57 µM), without a hit: at the highest dose activity change, negative = inhibition. 71,000 tested, 0.44% active; active = well fitted curve in either direction with a large enough effect; inconclusive = small, poorly fitted or top-dose-only effect, or another doubt; note: % is set by controls: 0 for no effect and ±100 for the full control effect
The depositor's hits bear a star; i = inactive; ? = inconclusive; nt = not tested or not shown; [ ] = another dose, or the depositor's remark. This is a sample that favours compounds with a hit; in the whole collection about 3.2% have one here. Unless noted, calls come from the whole dose curve; as a rule, active = well fitted curve in the direction sought with a large enough effect; inconclusive = small, poorly fitted or top-dose-only effect, or another doubt; inactive = no such curve, though single readings can be large; an effect the other way counts as inactive or inconclusive. Potency is the fitted concentration of half-maximal effect.

SMILES	15-hLO inh	Tau fil binding	USP2a inhib	Hsp90 Hop PPI
Oc1ccc(CN2CCCc3ccccc32)c2cccnc12	-8%	-8%	52%	3.2µM*
C=CCc1cccc(C2C(C)CCC3C(=O)N4C(CCC(C)C4c4cccc(CC=C)c4)C(=O)N32)c1 (configuration not stated)	-3%[11.4 µM]	nt	nt	nt
Nc1ccccc1N=Nc1c(S(=O)(=O)O)cc2cc(S(=O)(=O)O)cc(O)c2c1O	6%[11.4 µM]	-15%[11.4 µM]	nt	?
N#CC1=C(N)SC(N)=C(C#N)C1CCC1CCCCC1	16µM*	95%	194%	-4%
N#Cc1cccc(-c2ccc3ncnc(NCc4ccccc4)c3c2)c1	-4%	i	170%	-5%
Cc1ccc2cc3cc(C(=O)NCc4ccco4)oc3nc2c1	-2%	37%	11%	0%
COc1ccc(Cl)cc1N=Nc1ncc[nH]1	-15%[25.6 µM]	40µM*	nt	-9%
O=c1cc(-c2ccccc2O)oc2ccc3ccccc3c12	18%[25.6 µM]	?	nt	-3%
O=c1cc(-c2ccccc2)oc2ccccc12	-25%	-20%	nt	2%
O=c1c(-c2ccc(F)c(F)c2)nc2cncnc2n1Cc1ccccc1	-3%	13µM*	42%	-18%
CCNc1ncc2nc(-c3cc(F)cc(F)c3)c(=O)n(C[C@H]3CCCO3)c2n1	3%	36%	35%	-8%
Cc1c2ccccc2c(C)c2c1ccc1ccccc12	-12%	5%	nt	32µM*
Cc1ccc(NCc2nnc(SCC(=O)Nc3cccc(O)c3)n2CC2CCCO2)c(C)c1 (configuration not stated)	12%	-4%	nt	-9%
O=C(c1cccc(F)c1)N1CCC2(CC1)CCN(c1cccc(-c3ccccc3)c1)CC2	-9%	25µM*	91%	-27%
Cc1cccc2cccnc12	-4%	11%	nt	-3%
CCN1C(=O)/C(=C2/Sc3ccc(OC)cc3N2C)SC1=Nc1cccc(O)c1	-14%	3.2µM*	10%	-7%
Nc1c(O)cccc1C(=O)C[C@@H](N)C(=O)O	-11%[25.6 µM]	4%[25.6 µM]	-6%[17.1 µM]	-3%[26 µM]
CN(C)c1ncc2nc(-c3cccs3)c(=O)n(C3CC3)c2n1	-8%	i	182%	4µM*
COc1ccc(O)c(-c2cc(-c3cccs3)[nH]n2)c1	25µM*	-7%	-18%	-7%
Cc1cc(C(=O)CSc2nc3ccc(Cl)cc3[nH]2)c(C)n1C	25µM*	-15%	23%	-11%
O=C(Nc1ccc(Br)cn1)c1ccc2nccnc2c1	-16%	16µM*	10%	-3%
O=C(c1cccn2c(=O)c3cc(Br)ccc3nc12)N1CCN(c2ccccn2)CC1	-12%	12%	13%	3%
COC(=O)N1[C@H](C)C=C[C@]1(Cc1ccccc1)C(=O)NCc1ccc(N(C)C)cc1	20µM*	-18%	nt	-11%
CC1=C/C(=C\c2ccc3c(c2)OCO3)C(=O)S1	?	25µM*	16%	-13%
CCCCCCCCCCCCCCCCCCOC[C@@H](COP(=O)([O-])OCC[N+](C)(C)C)OC	12%	-1%	19%	-2%
SMILES	15-hLO inh	Tau fil binding	USP2a inhib	Hsp90 Hop PPI
O=C(O)c1cc(NCc2cccs2)ccc1N1CCOCC1	2%	-5%	-4%	-2%
COc1ccc(-c2nc3cnc(N4CCOCC4)nc3n(CCc3ccccc3)c2=O)cc1	?	87%	92%	24%
O=C1NC(c2ccccn2)Nc2sc3c(c21)CCC3 (configuration not stated)	14%	21%	16%	32µM*
CN(C)C/C=C(\c1ccc(Br)cc1)c1cccnc1	7%[25.6 µM]	14%[11.4 µM]	50%[17.1 µM]	-4%[11 µM]
Cn1c(=O)c(-c2cc(F)cc(F)c2)nc2cnc(Oc3ccccc3)nc21	11%	13µM*	53%	0%
N#CC1=C2SCN(c3ccc(F)cc3)CN2C(=O)CC1c1cccc(F)c1 (configuration not stated)	?	-17%	nt	-3%[2.3 µM]
COc1cccc(Nc2ncc3nc(C)c(=O)n(CCC#N)c3n2)c1	2%	25µM*	95%	-5%
CNC(=O)[C@@H]1O[C@@H](n2cnc3c(NCc4cccc(I)c4)ncnc32)[C@H](O)[C@@H]1O	-4%	6%	17%	0%
